In PubChem BioAssay (NCI):
This is part of a sample that, as a whole, favours compounds with a hit. Of some 83,000 tested, about 20% had one in any assay.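 96-well plates, one dose, 48 hours. Percent growth reported; active if below 10.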 Activity calls are given as the source filed them.

Test system: COLO 205 colon
Test: NCI-60 one-dose screen, 48 h (100 = growth as untreated, 0 = no growth, -100 = all killed)
Settings: 10 µM unless noted

| SMILES | growth |
| --- | --- |
| N#CC(C#N)=Cc1c(-c2ccccc2)[nH]c2ccccc12 | 20.4% (inactive) |
| CCCCc1ccc(NS(=O)(=O)c2cc3c4c(c2)CCN4C(=O)CC3)cc1 | 14.5% (inactive) |
| O=C(CSc1ncccc1C(=O)O)Nc1ccc(Oc2ccccc2)cc1 | 108% (inactive) |
| N#C/C(=C\c1c(-c2ccccc2)[nH]c2ccccc12)C(=O)c1ccccc1 | 25.6% (inactive) |
| O=C1/C=C/[C@@H](O)[C@@H]2C[C@@H](O)C[C@H]2/C=C/CCCCO1 | -49.7% (active) |
| CCCC(c1nnnn1C1CCCCC1)N1CCN(C(=O)c2ccco2)CC1 (stereo not given) | 73.4% (inactive) |
| Nc1nc(Nc2cccc(F)c2)nc2ccccc12 | -54.1% (active) |
| CC(C)(C)c1ccc(C2CC(=O)C3=C(C2)Nc2ccccc2N(C(=O)c2ccccc2Cl)C3c2ccc(F)cc2)cc1 (stereo not given) | -63.5% (active) |
| O=CCCCC(O)C=O (stereo not given) | 100% (inactive) |
| CN(O)c1nc(N(C)O)nc(N2CCOCC2)n1 | 3.87% (active) |
